Results on 21 compounds are retold here after PubChem BioAssay (Tox21).

Results filed as inconclusive are left out. Active and inactive are the calls of the source. Unless noted, calls come from the whole dose curve; as a rule, active = well fitted curve in the direction sought with a large enough effect in the repeat runs; inconclusive = weak or mixed curves; inactive = no such curve, though single readings can be large; an effect the other way counts as inactive or inconclusive.

Assay [1] relates to thyroid hormone receptor (rat, GH3 cells). The experiment in a line: qHTS assay to identify small molecule agonists of the thyroid receptor (TR) signaling pathway (AID 743066; calls by dose curve).
In assay [2] the target is Estrogen receptor (Homo sapiens) (UniProt P03372). The assay is described as follows: qHTS assay to identify small molecule antagonists of the estrogen receptor alpha (ER-alpha) signaling pathway (AID 743069; active = well fitted curve in the direction sought with a large enough effect in the signal ratio in the repeat runs, not every such curve was filed as active; the % refers to the signal ratio). Put shortly:
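HEK293 cells stably carrying an ER-alpha-UAS-bla beta-lactamase reporter were pre-cultured overnight in 2% charcoal-stripped FBS medium. Test compounds in DMSO were added together with 17beta-estradiol for 18 hr at 37C. Read-out was fluorescence after 2 hr with LiveBLAzer B/G FRET substrate at room temperature.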
For orientation: In qHTS, concentration-response curves come from the screen itself.

Assay [3] is described as follows: qHTS assay to identify small molecule antagonists of the estrogen receptor alpha (ER-alpha) signaling pathway - cell viability counter screen (AID 743074; calls by dose curve; note: nearly all actives have a fitted effect of over 45% in size).
The target of assay [4] is Estrogen receptor (Homo sapiens) (UniProt P03372). The assay is described as follows: qHTS assay to identify small molecule agonists of the estrogen receptor alpha (ER-alpha) signaling pathway (AID 743075; calls by dose curve).
For assay [5] the target is unchanged. The assay is described as follows: qHTS assay to identify small molecule agonists of the estrogen receptor alpha (ER-alpha) signaling pathway using the BG1 cell line (AID 743079). Note: nearly all actives have a fitted effect of over 20% in size. Note: potency is the fitted concentration of half-maximal effect.
Assay [6] in a line: qHTS assay to identify small molecule antagonists of the estrogen receptor alpha (ER-alpha) signaling pathway using the BG1 cell line (AID 743080; calls by dose curve;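 note: BG1 cells stimulated with 17beta-estradiol alongside compound; nearly all actives have a fitted effect of over 25% in size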; note: potency is the fitted concentration of half-maximal effect). In a few lines: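 Luminescence from a 4×ERE-luciferase reporter in BG1-Luc-4E2 cells served as read-out. Cells, pre-cultured 5 days in stripped-serum phenol-red-free medium, were exposed to compound with 17beta-estradiol co-stimulation for 21.5 h at 37 C.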

Assay [7] in a line: qHTS assay to identify small molecule antagonists of the estrogen receptor alpha (ER-alpha) signaling pathway using the BG1 cell line - cell viability counter screen (AID 743081).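 Note: compound given together with 17beta-estradiol as the ER stimulus; series mostly up to about 70 µM; nearly all actives have a fitted effect of over 45% in size.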
The target in the next assay is Aromatase (Homo sapiens) (UniProt P11511). The experiment in a line: qHTS assay to identify aromatase inhibitors (AID 743083). Note: nearly all actives have a fitted effect of over 55% in size. Note: potency is the fitted concentration of half-maximal effect.
The nature of assay [8]: qHTS assay to identify aromatase inhibitors - cell viability counter screen (AID 743084).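 Note: cells stimulated with testosterone during compound exposure; nearly all actives have a fitted effect of over 55% in size.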
Assay [9] addresses Aryl hydrocarbon receptor (Homo sapiens) (UniProt P35869). The experiment in a line: qHTS assay to identify small molecule that activate the aryl hydrocarbon receptor (AhR) signaling pathway (AID 743085).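 For activation: HG2L7.5c1 human HepG2 liver cells with stably integrated DRE-driven firefly reporter; series mostly up to about 70 µM.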 Note: nearly all actives have a fitted effect of over 15% in size. Note: potency is the fitted concentration of half-maximal effect. In a few lines:
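Reporter assay in engineered HepG2 line HG2L7.5c1, whose plasmid carries twenty dioxin responsive elements upstream of firefly luciferase. Treatment lasted 24 h at 37C; ONE-Glo luminescence gauged induction.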

Assay [10] is described as follows: qHTS assay to identify small molecule that activate the aryl hydrocarbon receptor (AhR) signaling pathway - cell viability counter screen (AID 743086).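 Note: HepG2 liver cells carrying the AhR DRE luciferase reporter; series mostly up to about 70 µM; nearly all actives have a fitted effect of over 45% in size.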 In a few lines: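 HepG2-AhR-luc (HG2L7.5c1) cells, 4000/well, were preincubated 5 h at 37C, exposed to compound in qHTS format for 24 hr at 37C, then given CellTiter-Fluor for 30 min; viability was read as fluorescence in the reporter wells.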

For assay [11], the target named is Peroxisome proliferator-activated receptor gamma (Homo sapiens) (UniProt P37231). The assay is described as follows: qHTS assay to identify small molecule agonists of the peroxisome proliferator-activated receptor gamma (PPARg) signaling pathway (AID 743094; active = well fitted activation curve with a large enough effect in the signal ratio in the repeat runs, not every such curve was filed as active; the % refers to the signal ratio). In a few lines:
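Stably transfected HEK293H cells (GeneBLAzer PPARg UAS-bla) were incubated with test substances for 17 h at 37C after a 5 h pre-incubation; beta-lactamase activity was then detected by FRET substrate fluorescence.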

Assay [12] shares this target. The experiment in a line: qHTS assay to identify small molecule antagonists of the peroxisome proliferator-activated receptor gamma (PPARg) signaling pathway (AID 743191; calls by dose curve; note: series mostly up to about 63 µM; nearly all actives have a fitted effect of over 30% in size). In a few lines: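 GeneBLAzer PPARg UAS-bla HEK293H cells carrying a UAS-driven beta-lactamase reporter were plated at 3000 cells/well, preincubated 5 h at 37C, then given compound for 17 h at 37C; LiveBLAzer B/G FRET substrate was read after 1 h at room temperature.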

The nature of assay [13]: qHTS assay to identify small molecule antagonists of the peroxisome proliferator-activated receptor gamma (PPARg) signaling pathway - cell viability counter screen (AID 743194). Note: nearly all actives have a fitted effect of over 55% in size. In a few lines:
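PPARg-UAS-bla HEK293H cells were plated, rested 5 h at 37 C, then treated with compounds plus rosiglitazone (50 nM final) for 17 h at 37 C; viability was then read by CellTiter-Glo luminescence after 30 min at room temperature.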

A short description of assay [14]: qHTS assay for small molecule agonists of the antioxidant response element (ARE) signaling pathway - cell viability counter screen (AID 743203; calls by dose curve; note: nearly all actives have a fitted effect of over 55% in size). In a few lines: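 Cells (ARE-bla HepG2, 2,000/well) receive DMSO-dissolved compounds after a 5 hrs rest. Plates incubate 16 hrs at 37C/5% CO2. CellTiter-Glo luminescence is then recorded after 30 min at room temperature.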

A short description of assay [15]: qHTS assay for small molecule activators of the heat shock response signaling pathway - cell viability counter screen (AID 743209). Note: nearly all actives have a fitted effect of over 50% in size. Note: potency is the fitted concentration of half-maximal effect. Put shortly: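 Quantitative HTS format, Tox21 10K library. HeLa cells carrying an HSE-driven beta-lactamase reporter were treated 5 h at 37 C, then assessed for viability by CellTiter-Glo luminescence.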
A short description of assay [16]: qHTS assay to identify small molecule antagonists of the thyroid receptor (TR) signaling pathway (AID 743065). In a few lines: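 GH3.TRE-Luc rat pituitary cells carrying two TR response elements driving luciferase were plated for 4 h, given compound plus 1 nM T3 (final), and incubated 23.5 h at 37 C. ONE-Glo luminescence measured reporter inhibition; CellTiter-Fluor fluorescence tracked cytotoxicity.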

Assay [17] can be described thus: qHTS assay for small molecule activators of the heat shock response signaling pathway (AID 743210; active = well fitted activation curve with a large enough effect in the signal ratio in the repeat runs, with a control signal flat, not every such curve was filed as active; the % refers to the signal ratio; note: series mostly up to about 63 µM). Put shortly:
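HSE-bla HeLa cells (beta-lactamase reporter under heat shock response elements) were exposed to compounds for 5 h at 37 C, then loaded with LiveBLAzer B/G FRET substrate for 2.5 h at room temperature before fluorescence reading.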

The nature of assay [18]: qHTS assay for small molecule agonists of the antioxidant response element (ARE) signaling pathway (AID 743202; active = well fitted activation curve with a large enough effect in the signal ratio in the repeat runs, not every such curve was filed as active; the % refers to the signal ratio; note: potency is the fitted concentration of half-maximal effect). Put shortly:
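Read-out: LiveBLAzer B/G FRET substrate fluorescence after 2 h at room temperature, following 16 h compound treatment at 37 C of HepG2 cells carrying an ARE-driven beta-lactamase reporter.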

Chain of Peroxisome proliferator-activated receptor gamma (Homo sapiens) (P37231 whole entry, looked up): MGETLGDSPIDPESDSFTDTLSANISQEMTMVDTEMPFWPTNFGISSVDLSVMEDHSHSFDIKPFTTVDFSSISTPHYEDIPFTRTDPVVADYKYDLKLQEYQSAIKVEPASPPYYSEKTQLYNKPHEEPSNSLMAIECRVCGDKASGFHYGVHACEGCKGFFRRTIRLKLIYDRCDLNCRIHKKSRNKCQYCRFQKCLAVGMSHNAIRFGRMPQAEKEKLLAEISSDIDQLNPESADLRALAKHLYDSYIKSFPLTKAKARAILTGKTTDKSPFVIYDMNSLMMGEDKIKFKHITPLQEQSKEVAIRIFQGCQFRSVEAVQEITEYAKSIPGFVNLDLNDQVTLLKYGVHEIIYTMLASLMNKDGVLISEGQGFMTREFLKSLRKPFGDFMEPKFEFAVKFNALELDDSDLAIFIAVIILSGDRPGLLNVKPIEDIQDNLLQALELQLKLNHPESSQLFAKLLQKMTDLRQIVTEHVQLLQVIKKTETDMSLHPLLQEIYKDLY
Chain of Estrogen receptor (Homo sapiens) (P03372 whole entry, looked up): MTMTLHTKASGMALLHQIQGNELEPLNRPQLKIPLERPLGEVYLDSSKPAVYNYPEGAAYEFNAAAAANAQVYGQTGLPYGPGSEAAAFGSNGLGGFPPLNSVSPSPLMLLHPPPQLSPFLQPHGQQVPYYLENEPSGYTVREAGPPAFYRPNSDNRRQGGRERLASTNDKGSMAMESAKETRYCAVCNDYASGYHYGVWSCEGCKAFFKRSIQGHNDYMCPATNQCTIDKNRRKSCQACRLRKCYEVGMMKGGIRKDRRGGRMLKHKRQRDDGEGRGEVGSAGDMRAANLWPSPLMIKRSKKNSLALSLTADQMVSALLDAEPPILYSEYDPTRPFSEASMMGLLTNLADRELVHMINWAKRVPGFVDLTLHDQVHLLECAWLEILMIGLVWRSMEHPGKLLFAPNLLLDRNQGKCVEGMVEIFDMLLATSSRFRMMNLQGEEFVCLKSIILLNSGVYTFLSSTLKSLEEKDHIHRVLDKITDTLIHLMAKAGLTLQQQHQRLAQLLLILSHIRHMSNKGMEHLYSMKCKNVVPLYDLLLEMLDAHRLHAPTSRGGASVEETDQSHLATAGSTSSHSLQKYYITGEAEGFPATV
Chain of Aromatase (Homo sapiens) (P11511 whole entry, looked up): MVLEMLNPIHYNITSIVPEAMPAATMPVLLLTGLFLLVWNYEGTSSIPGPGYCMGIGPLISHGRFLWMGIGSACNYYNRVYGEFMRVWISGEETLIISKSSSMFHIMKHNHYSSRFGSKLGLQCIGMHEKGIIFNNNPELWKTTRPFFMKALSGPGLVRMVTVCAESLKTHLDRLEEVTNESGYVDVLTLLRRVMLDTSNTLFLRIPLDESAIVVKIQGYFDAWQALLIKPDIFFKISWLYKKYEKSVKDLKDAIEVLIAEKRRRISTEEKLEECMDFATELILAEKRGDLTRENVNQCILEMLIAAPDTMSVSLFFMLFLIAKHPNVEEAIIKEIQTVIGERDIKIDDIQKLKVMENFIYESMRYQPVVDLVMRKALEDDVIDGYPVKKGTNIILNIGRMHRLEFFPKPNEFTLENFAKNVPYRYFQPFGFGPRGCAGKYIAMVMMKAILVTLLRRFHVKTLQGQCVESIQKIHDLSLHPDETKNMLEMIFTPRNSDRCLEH
Chain of Aryl hydrocarbon receptor (Homo sapiens) (P35869 whole entry, looked up): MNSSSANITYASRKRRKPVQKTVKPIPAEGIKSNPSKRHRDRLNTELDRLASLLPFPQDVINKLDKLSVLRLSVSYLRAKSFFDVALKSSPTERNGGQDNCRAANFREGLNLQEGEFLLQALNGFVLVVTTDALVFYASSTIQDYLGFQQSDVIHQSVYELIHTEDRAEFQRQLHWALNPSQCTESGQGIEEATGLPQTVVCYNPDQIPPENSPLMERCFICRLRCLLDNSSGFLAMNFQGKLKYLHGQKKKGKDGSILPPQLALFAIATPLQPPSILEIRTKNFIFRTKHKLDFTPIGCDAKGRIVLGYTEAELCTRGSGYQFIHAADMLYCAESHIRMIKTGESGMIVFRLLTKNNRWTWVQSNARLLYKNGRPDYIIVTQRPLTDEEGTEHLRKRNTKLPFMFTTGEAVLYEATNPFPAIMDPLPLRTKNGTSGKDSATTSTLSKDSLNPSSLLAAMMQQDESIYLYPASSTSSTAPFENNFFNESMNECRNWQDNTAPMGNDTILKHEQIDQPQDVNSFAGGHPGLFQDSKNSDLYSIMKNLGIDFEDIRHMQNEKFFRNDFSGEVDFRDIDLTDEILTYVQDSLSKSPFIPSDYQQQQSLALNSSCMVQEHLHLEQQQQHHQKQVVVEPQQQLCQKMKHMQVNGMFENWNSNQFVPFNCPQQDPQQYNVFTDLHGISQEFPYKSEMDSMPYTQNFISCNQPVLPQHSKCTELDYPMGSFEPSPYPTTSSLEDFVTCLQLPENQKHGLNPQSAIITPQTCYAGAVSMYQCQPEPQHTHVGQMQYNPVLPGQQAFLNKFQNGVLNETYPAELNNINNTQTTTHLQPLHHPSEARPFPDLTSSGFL

Take `CCCCCCCC/C=C\CCCCCCCC(=O)OCCO`: the Potency result in assay [1], in assay [2], in [3], in assay [4], in assay [5] and in assay [6] was “inactive” in each case. Further, the Potency entry (in assay [7]; with Aromatase (Homo sapiens); in assay [8]; in [9]; in assay [10]; in [12]) was “inactive” throughout. For the same compound, the Potency entry in [13] and in assay [14] was “inactive” in each case. Also, in assay [11], the compound was called inactive. Further, in assay [15], the Potency was 64.9 µM (active).

Consider `CCCC(=O)OC(=O)CCC`, for which the Potency result (in assay [16]; in assay [1]; in [7]; with Aromatase (Homo sapiens); in assay [8]; in assay [9]) was “inactive” each time. For the same compound, the Potency result in assay [10], in assay [13], in assay [14], in assay [15] and in [17] was “inactive” each time. Also, the compound was classed as inactive in assay [11].

In the case of `CCN(CC)C(=O)N1CCN(C)CC1`, the Potency result (in [3]; in assay [7]; with Aromatase (Homo sapiens); in assay [8]; in assay [9]; in assay [10]) was “inactive” in each case. Moreover, the Potency result in [12], in assay [13], in [18] and in [14] was “inactive” each time. Further, the call in assay [11] was inactive.

`O=S(=O)(Cl)c1c(Cl)cccc1Cl`: the Potency result (in [2]; in [3]; in assay [4]; in assay [5]; in assay [7]; in the assay with Aromatase (Homo sapiens)) was “inactive” in each case. Further, the Potency entry in assay [8], in assay [9], in assay [10], in assay [13], in assay [18] and in assay [14] was “inactive” each time. The Potency result in [15] and in assay [17] was “inactive” in each case. Further, the outcome in assay [11] was inactive.

With `Cc1oc(=O)oc1COC(=O)[C@@H]1N2C(=O)[C@@H](NC(=O)[C@H](N)c3ccccc3)[C@H]2SC1(C)C`, the Potency entry in assay [12], in assay [13], in [18], in assay [14], in [15] and in [17] was “inactive” in each case.

For `CCCCCc1ccco1`, the Potency entry (in assay [1]; in [3]; in assay [7]; with Aromatase (Homo sapiens); in assay [8]; in [9]) was “inactive” each time. Further, the Potency result in [10] and in [13] was “inactive” throughout.

Take `CCCCC[C@H](O)/C=C/[C@H]1[C@H](O)CC(=O)[C@@H]1C/C=C\CCCC(=O)O`: the Potency entry (in [1]; in assay [3]; with Aromatase (Homo sapiens); in assay [8]; in assay [9]; in assay [10]) was “inactive” throughout. Also, the Potency result in assay [12], in assay [13], in assay [14] and in assay [15] was “inactive” in each case. In addition, the call in assay [11] was inactive.

Regarding `Cc1ccc(N(CC2=NCCN2)c2cccc(O)c2)cc1`, the Potency result (in assay [1]; in [2]; in assay [3]; in [4]; in assay [7]; with Aromatase (Homo sapiens)) was “inactive” throughout. The Potency result in [8], in assay [9], in assay [10], in assay [12], in assay [13] and in assay [14] was “inactive” in each case. Also, the Potency result in [15] and in [17] was “inactive” in each case. In addition, the call in assay [11] was inactive.

In the case of `Oc1cccc2[nH]ccc12`, the Potency entry in assay [12], in assay [13], in assay [14], in assay [15] and in assay [17] was “inactive” each time.

Regarding `CCN(CC)CC(=O)Nc1c(C)cccc1C(=O)OC`, the Potency entry in assay [13], in assay [18], in [14], in assay [15] and in [17] was “inactive” in each case.

On to `COC(=O)Nc1nc2ccc(C(=O)C3CC3)cc2[nH]1`, for which the Potency result in [13], in assay [18] and in [15] was “inactive” in each case.

As for `Cc1ccc2c(c1[N+](=O)[O-])C(=O)c1ccccc1C2=O`, the Potency result (in [1]; in assay [3]; in [4]; in assay [7]; with Aromatase (Homo sapiens); in assay [10]) was “inactive” each time. Besides, the Potency entry in assay [13] and in assay [15] was “inactive” in each case. The Potency was 3.78 µM (active) in [5] and 30 µM (active) in [9].

With `CN=C(N)NC(=O)Nc1c(C)cccc1C`, the Potency result (in [2]; in assay [3]; in assay [4]; in assay [5]; in assay [6]; with Aromatase (Homo sapiens)) was “inactive” in each case. In addition, the Potency entry in assay [8], in assay [9], in assay [10], in assay [13], in [18] and in [14] was “inactive” each time. Moreover, in [17], the Potency result was “inactive”.

Regarding `Nc1ccn([C@H]2CS[C@@H](CO)O2)c(=O)n1`, the Potency entry (in assay [3]; in assay [7]; with Aromatase (Homo sapiens); in assay [8]; in [9]; in assay [10]) was “inactive” throughout. Moreover, the Potency result in [14], in [15] and in [17] was “inactive” each time.

Consider `CCCCCCCC/C=C/C(=O)O`, for which the Potency result in assay [13], in assay [18] and in assay [15] was “inactive” each time.

As to `CCOC(=O)N1CCC(Nc2ccc(Cl)cc2N)CC1`, the Potency entry in [13], in assay [14] and in [15] was “inactive” throughout. The Potency in [18] is 7.5 µM (active).

In the case of `CSCC[C@H](NC(=O)[C@H](Cc1c[nH]c2ccccc12)NC(=O)CCNC(=O)OC(C)(C)C)C(=O)N[C@@H](CC(=O)O)C(=O)N[C@@H](Cc1ccccc1)C(N)=O`, the Potency result (in [2]; in [3]; in assay [4]; in assay [5]; in [6]; with Aromatase (Homo sapiens)) was “inactive” throughout. Further, the Potency result in assay [8], in assay [10], in assay [12], in assay [13], in [15] and in [17] was “inactive” each time. The result in assay [11] was inactive.

Take `Cc1ccccc1S(N)(=O)=O`: the Potency entry in assay [16], in [1], in assay [3], in [7], in assay [10] and in assay [13] was “inactive” throughout. Besides, the Potency result in [14] and in assay [15] was “inactive” each time.

For the compound `CC/C=C\C/C=C\C/C=C\CCCCCCCC(=O)OCC`, the Potency result in [1], in assay [3], in assay [7], in assay [9], in assay [10] and in [13] was “inactive” in each case. In addition, the Potency result in assay [14] and in assay [15] was “inactive” each time.

As to `CCCCCCCC(=O)Oc1c(Br)cc(C#N)cc1Br`, the Potency entry in assay [1], in assay [4], in assay [7], in assay [10] and in assay [18] was “inactive” each time. Moreover, the Potency (in [6]; in the assay with Aromatase (Homo sapiens)) was 60.9 µM (active) throughout.

As for `C=C(C)c1ccccc1`, the Potency entry in assay [16], in [1], in assay [3], in assay [7], in [10] and in assay [13] was “inactive” throughout. Besides, the Potency entry in assay [14], in assay [15] and in [17] was “inactive” in each case.
